Screens as filed in PubChem.
Shown is part of a subset that was picked to be rich in hits.
TDP1 cell CPT – growth inhibition of DT40 Tdp1-/-;hTDP1 cells with camptothecin (screen for TDP1 inhibitors) | 420,000 tested, 12% active | Potency, µM (series often up to 46.2 µM), inactives show top-dose activity change, negative = growth inhibition, actives largely listed as inhibitors | AID 686979 | chicken DT40 Tdp1-/-;hTDP1 cells + 20 nM CPT, ATP luminescence, 48 h; also: potency is read from the fitted curve at half-maximal effect; nearly all actives have a fitted effect of over 55% in size
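Cell growth measured by CellTiter-Glo luminescence after a minimum 48 h, 37 C compound exposure with 20 nM CPT in Tdp1-knockout DT40 cells stably expressing hTDP1, seeded 400/well; qHTS titration format.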
TDP1 cell noCPT – qHTS for Inhibitors of human tyrosyl-DNA phosphodiesterase 1 (TDP1): qHTS in cells in absence of CPT. 420,000 tested, 15% active. Potency, µM (highest dose often 46.2 µM), for the others: at the highest dose activity change, negative = growth inhibition, actives largely listed as inhibitors. DT40 Tdp1-/- hTDP1 cells, no CPT, ATP luminescence, 48 h; also: potency is read from the fitted curve at half-maximal effect; nearly all actives have a fitted effect of over 55% in size
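Camptothecin absent (DMSO only). Human TDP1-complemented DT40 knockout cells, 400 cells/well, 37 °C for minimum 48 hr; ATP measured via CellTiter-Glo, 30 min dark incubation, luminescence.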
HT1080 IDH1KD tx – HT-1080 IDH1 knockdown cell toxicity (counter line) | HT-1080 IDH1 knockdown viability, ATP luminescence, 48 h | 360,000 tested, 2% active | Potency, µM (series often up to 46.1 µM), inactives show at the top dose activity, negative = toxicity, usual class: cytotoxic;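 also: potency is read from the fitted curve at half-maximal effect; 0% = DMSO wells and -100% = cell-free medium wells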
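Assay cells: HT-1080 with IDH1 knockdown, 750 per well, RPMI/5% FBS. Exposure: 48 h at 37 °C following 2 h pre-incubation. Read: CellTiter-Glo luminescence; fitted concentration-response, curve class assigned.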
HT1080NT lethal – kills 2HG-producing HT-1080-NT fibrosarcoma cells | HT-1080-NT fibrosarcoma viability, CellTiter-Glo ATP luminescence, 48 h | Potency, µM (top dose mostly 46.1 µM), for inactives: at the top dose activity, negative = less viability, hits mostly cytotoxic | 360,000 tested, 1.6% active;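 also: NT is the 2HG producing partner of a matched IDH1 knockdown line; potency is read from the fitted curve at half-maximal effect; 0% = DMSO-treated cells and -100% = media-only wells without cells; nearly all actives have a fitted effect of over 55% in size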
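750 cells/well, RPMI + 5% FBS; 2 h settle, compound pin-transfer, 48 h at 37 degrees C. CellTiter-Glo 10 min RT, luminescence. Normalized to DMSO and media-only wells.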
ALOX12 inh – blocks human arachidonate 12S-lipoxygenase; P18054; purified 12hLO, xylenol orange hydroperoxide absorbance; Potency, µM (series often up to 108 µM), without a hit: top-dose activity change, negative = inhibition, most hits filed as inhibitors; 580,000 tested, 1.1% active; AID 1671190; also: potency is read from the fitted curve at half-maximal effect
Target sequence (P18054 whole entry, looked up): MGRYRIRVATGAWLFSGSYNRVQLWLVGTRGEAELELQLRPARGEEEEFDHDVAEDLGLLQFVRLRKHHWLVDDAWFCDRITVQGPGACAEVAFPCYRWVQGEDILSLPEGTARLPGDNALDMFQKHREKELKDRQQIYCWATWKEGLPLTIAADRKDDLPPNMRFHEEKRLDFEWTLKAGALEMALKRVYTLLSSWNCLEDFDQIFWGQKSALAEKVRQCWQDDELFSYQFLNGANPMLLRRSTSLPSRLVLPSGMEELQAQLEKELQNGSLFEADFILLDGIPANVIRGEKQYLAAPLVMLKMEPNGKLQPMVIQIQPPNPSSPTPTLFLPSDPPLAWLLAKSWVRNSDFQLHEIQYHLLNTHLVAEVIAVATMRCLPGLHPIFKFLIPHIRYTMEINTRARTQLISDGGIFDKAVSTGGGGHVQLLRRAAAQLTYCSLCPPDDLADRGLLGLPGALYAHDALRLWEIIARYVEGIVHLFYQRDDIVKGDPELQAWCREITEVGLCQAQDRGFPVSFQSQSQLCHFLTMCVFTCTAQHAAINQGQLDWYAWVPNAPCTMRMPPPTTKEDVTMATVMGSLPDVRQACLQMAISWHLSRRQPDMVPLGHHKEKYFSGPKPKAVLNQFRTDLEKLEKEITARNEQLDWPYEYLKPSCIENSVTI
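Purified human 12hLO at 150 nM in 25 mM Hepes, 0.01% Triton X-100, pH 7.0, preincubated 15 min at room temperature with compound. Reaction started with 40 uM arachidonic acid, 30 min at room temperature. Hydroperoxide measured by Fe-xylenol orange, 573/405 nm absorbance ratio.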
IL-1B inflam inh – inhibitors of inflammasome signaling (IL-1 beta secretion) | activity change, % at 57.5 µM | THP-1 LPS/ATP IL-1B secretion, AlphaLISA, 16 h; hits give low values | 360,000 tested, 4.7% active; in the data active = activity change below about -50%; inconclusive = mostly about -30% to -49%
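Secreted IL-1B measured by AlphaLISA bead assay after 16 h compound exposure of THP-1 cells; compounds (final up to 57.5 uM) added 1 h before LPS (250 ng/mL) and ATP (1.25 mM) stimulation; lower signal means less secretion.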
Active calls of the source: *; [ ] = remark or other dose. Unless noted, calls follow the shape of the dose curve; as a rule, active = well fitted curve in the direction sought with a large enough effect; inconclusive = small, poorly fitted or top-dose-only effect, or another doubt; inactive = no such curve, though single readings can be large; an effect the other way counts as inactive or inconclusive. Unless noted, % is scaled to controls: 0 for no effect and ±100 for the full control effect.

For CCOc1ccc(CNC(=O)c2ccc3c(c2)sc2nc(-c4ccccc4)cn23)cc1 the results were TDP1 cell CPT -17.4%, TDP1 cell noCPT -13.2% and ALOX12 inh -22.3%.
Screening CSC1=N/C(=C\c2ccc(Br)o2)C(=O)S1 returned TDP1 cell CPT -1.9%, TDP1 cell noCPT -0.8%, HT1080 IDH1KD tx 16.4%, HT1080NT lethal 4.9%, ALOX12 inh inconclusive and IL-1B inflam inh -8.8.
CC1CCCN(CCOc2ccc3ccccc3c2Br)C1 (stereo not drawn) was read as TDP1 cell CPT inconclusive, TDP1 cell noCPT inconclusive, HT1080 IDH1KD tx 18.4µM*, HT1080NT lethal 20.6µM*, ALOX12 inh inconclusive and IL-1B inflam inh -215.8*.
CCCc1cc(=O)n2[nH]c(-c3ccc(C)cc3)nc2n1 was read as TDP1 cell CPT -15.5%, TDP1 cell noCPT -0.3% and ALOX12 inh -15.4%.
Screening Cc1ccc(Cl)cc1N1CCN(C(=O)C2CCN(S(=O)(=O)c3cnc[nH]3)CC2)CC1 returned TDP1 cell CPT inconclusive, TDP1 cell noCPT inconclusive, HT1080 IDH1KD tx 15.0%, HT1080NT lethal 10.9%, ALOX12 inh 0.0% and IL-1B inflam inh -4.0.
`CCOc1ccc(-c2nc(CNC(=O)NC3CCCC3)c(C)o2)cc1` gave ALOX12 inh 6.0%.
COc1cc(NC(=O)c2cccc3c(-c4cnn(C)c4)coc23)cc(OC)c1OC was read as TDP1 cell CPT 4.61µM*, TDP1 cell noCPT 3.26µM*, HT1080 IDH1KD tx inconclusive, HT1080NT lethal inconclusive, ALOX12 inh -10.5% and IL-1B inflam inh -75.3*.
`Cc1cccc(N2CCN(C(=O)c3c(-c4ccccc4)noc3C)CC2)c1C` gave TDP1 cell CPT 2.91µM*, TDP1 cell noCPT 1.46µM*, HT1080 IDH1KD tx 1.3µM*, HT1080NT lethal 1.16µM*, ALOX12 inh -1.7% and IL-1B inflam inh 32.1.
Screening CC(C)C1=NN(C(=O)c2ccccc2)C(O)(C(C)(C)C)C1 (stereo not drawn) returned TDP1 cell CPT inconclusive, TDP1 cell noCPT 6.51µM*, HT1080 IDH1KD tx 12.7%, HT1080NT lethal 10.7%, ALOX12 inh -11.6% and IL-1B inflam inh 5.8.
`COc1cc2sc3ccc(-c4ccc(N(C)C)nc4)cc3c(=O)c2cc1OC` gave TDP1 cell CPT 5.8µM*, TDP1 cell noCPT 5.8µM*, HT1080 IDH1KD tx 16.7%, HT1080NT lethal 10.9%, ALOX12 inh -12.4% and IL-1B inflam inh 21.3.
`O=C(NCC1CCN(Cc2ccc(F)cc2)CC1)c1cc2ccc3cccnc3c2[nH]1` gave TDP1 cell CPT 16.4µM*, TDP1 cell noCPT 20.6µM* and ALOX12 inh 5.9%.
Screening CCc1cn(C[C@H](NC(=O)c2ccco2)C(=O)O)c(=O)[nH]c1=O returned ALOX12 inh -0.3%[176 µM].
Screening Cc1ccc(N(CN2CCCC2=O)C(=O)c2ccccc2)cc1 returned TDP1 cell CPT 13µM*, TDP1 cell noCPT 13µM*, HT1080 IDH1KD tx -0.7%, HT1080NT lethal 0.0%, ALOX12 inh -5.9% and IL-1B inflam inh 30.3.
O=c1n(Cc2cccc(F)c2)c2ccccc2c2nc(-c3ccccc3)nn12 was read as TDP1 cell CPT inconclusive, TDP1 cell noCPT 18.4µM* and ALOX12 inh -15.3%.
For O=C(CN1CCN(S(=O)(=O)N2CCCCCC2)CC1)Nc1ccc(Br)cc1 the results were TDP1 cell CPT inconclusive, TDP1 cell noCPT inconclusive, HT1080 IDH1KD tx -1.8%, HT1080NT lethal -4.4%, ALOX12 inh 10.7% and IL-1B inflam inh -26.9.
For COc1cccc(N2C(=O)NC(=NC3CCCCC3)C23CCCN(Cc2ccsc2)C3)c1 (stereo not drawn) the results were ALOX12 inh 13.0%[6.33 µM].
Cc1occc1C(=O)NNC(=O)Nc1ccc(Cl)c(Cl)c1 was read as TDP1 cell CPT 14.6µM*, TDP1 cell noCPT inconclusive, HT1080 IDH1KD tx -12.0%, HT1080NT lethal -2.6%, ALOX12 inh 2.8% and IL-1B inflam inh -12.4.
Screening CCC(C)NC(=O)N1CCC2(CC1)Nc1ccccc1-n1cccc12 (stereo not drawn) returned ALOX12 inh -9.7%.
Cc1ccnc(N2CCCC(C(=O)Nc3ccc(C)c(C)c3)C2)n1 (stereo not drawn) was read as TDP1 cell CPT 9.2µM*, TDP1 cell noCPT inconclusive, HT1080 IDH1KD tx 9.4%, HT1080NT lethal -1.1%, ALOX12 inh -20.3% and IL-1B inflam inh 21.4.
COc1ccc2oc(C(=O)N(Cc3ccco3)Cc3cccs3)c(C)c2c1 was read as TDP1 cell CPT inconclusive, TDP1 cell noCPT inconclusive, HT1080 IDH1KD tx -0.1%, HT1080NT lethal -0.1%, ALOX12 inh -5.6% and IL-1B inflam inh -9.4.
For COc1ccccc1CCC(=O)Nc1nc2ccccc2[nH]1 the results were TDP1 cell CPT 5.8µM*, TDP1 cell noCPT 4.11µM*, HT1080 IDH1KD tx inconclusive, HT1080NT lethal -8.1%, ALOX12 inh 97.9%[57.4 µM] and IL-1B inflam inh -1.0.
CCCN1C(=O)/C(=C\c2ccncc2)SC1=Nc1ccccc1 was read as TDP1 cell CPT inconclusive, TDP1 cell noCPT inconclusive, HT1080 IDH1KD tx -13.1%, HT1080NT lethal -11.3%, ALOX12 inh 4.2% and IL-1B inflam inh -98.3*.
CCOc1ccccc1C(=O)N(Cc1cccs1)c1ccc(Cl)cc1 was read as TDP1 cell CPT 16.4µM*, TDP1 cell noCPT 10.3µM* and ALOX12 inh 0.0%.
Screening CN1CCN(c2oc(-c3ccco3)nc2C#N)CC1 returned ALOX12 inh -18.0%.
`O=C(/C=C/Nc1ccc(Oc2ccccc2)cc1)c1ccc(F)cc1` gave ALOX12 inh 24.4%.
